Assay results as given in PubChem BioAssay (EPA / NIEHS).
Results filed as inconclusive are left out. Activity calls are given as the source filed them. Rule for the calls: active = hit-call score of the fitted dose curve at least 0.9, where 1 is the maximum; inconclusive = response in the unintended direction; inactive = score below 0.9.

Target: human RAR-related Orphan Receptor gamma (RORg), RORC (gene 6097) (UniProt P51449)
Assay: ATG_RORg_TRANS: Attagene TRANS-FACTORIAL HepG2 Assay for human RAR-related Orphan Receptor gamma (RORg) (AID 2283011)
Description: ATG_TRANS is a cell-based, multiplexed-readout assay that uses HepG2, a human liver cell line, with measurements taken at 24 hours after chemical dosing in a 24-well plate.ATG_RORg_TRANS is one of 30 assay component(s) measured or calculated from the ATG_TRANS assay. It is designed to make measurements of mRNA induction, a form of inducible reporter, as detected with fluorescence intensity signals by Reverse transcription polymerase chain reaction (RT-PCR) and Capillary electrophoresis technology.Data from the assay component ATG_RORg_TRANS was analyzed into 1 assay endpoint. This assay endpoint, ATG_RORg_TRANS, was analyzed in the positive analysis fitting direction relative to DMSO as the negative control and baseline of activity. Using a type of inducible reporter, measures of mRNA for gain-of-signal activity can be used to understand the reporter gene at the transcription factor-level as they relate to the gene RORC. Furthermore, this assay endpoint can be referred to as a primary readout, because this assay has produced multiple assay endpoints where this one serves a reporter gene function. To generalize the intended target to other relatable targets, this assay endpoint is annotated to the nuclear receptor intended target family, where the subfamily is orphan.
Human liver HepG2 cells are transiently transfected with multiple reporter transcription units (MRTUs) in 6-well plates using FuGene 6 reagent (Roche; 3 ml FuGene/1 mg DNA). The MRTU constructs are regulated by a cis-regulating element (promoter). […] A major difference between the CIS and TRANS system is that in CIS activities of endogenous TFs are measured, whereas the TRANS assay evaluates changes in activities of exogenous, chimeric NR-Gal4 proteins. […] At the end of 24 hour incubation, total RNA was isolated using TriZol reagent (Invitrogen). The isolated RNA is then reverse-transcribed using oligo(dT) primer and Mo-MLV reverse transcriptase (Invitrogen) with DNAse I (Ambion) treatment for 30 min. The one-tenth of the produced cDNA was amplified by PCR using Taq DNA polymerase (Invitrogen) and two reporter sequence-specific primers. The PCR products were fluorescently labeled by primer extension with 6-arboxyfluorescein (6-FAM) 5'-labeled reporter sequence-specific primer (2 min at 95 C, 20 s at 68 C and 10 min at 72 C) and these products were digested with 5U of HpaI (New England Biolabs) for 2h at 37 C. The fragments were purified using Qiaquick PCR columns (Qiagen), analyzed on an ABI 3130xL genetic analyzer (Applied Biosystems) with peak positions identified by using a set of X-rhodamine (ROX)-labeled MapMarker1000 molecular weight standards (BioVentures). The raw capillary electrophoresis data was processed using Attagraph software (Attagene).

human RAR-related Orphan Receptor gamma (RORg), RORC (gene 6097), sequence (P51449 whole entry, looked up): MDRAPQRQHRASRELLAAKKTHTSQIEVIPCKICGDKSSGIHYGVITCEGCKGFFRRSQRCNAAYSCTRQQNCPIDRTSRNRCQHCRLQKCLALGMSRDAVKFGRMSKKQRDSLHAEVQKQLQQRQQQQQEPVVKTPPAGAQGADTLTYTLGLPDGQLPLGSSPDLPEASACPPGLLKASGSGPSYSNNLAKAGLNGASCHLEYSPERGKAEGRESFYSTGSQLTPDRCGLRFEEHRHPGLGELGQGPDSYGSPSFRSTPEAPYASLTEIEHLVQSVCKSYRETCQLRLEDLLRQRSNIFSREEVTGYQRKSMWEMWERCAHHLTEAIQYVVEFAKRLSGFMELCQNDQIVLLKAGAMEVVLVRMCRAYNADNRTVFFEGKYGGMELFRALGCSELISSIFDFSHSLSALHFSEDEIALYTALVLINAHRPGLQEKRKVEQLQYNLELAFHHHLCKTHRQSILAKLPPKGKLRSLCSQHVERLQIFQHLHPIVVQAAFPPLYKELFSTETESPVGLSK

| Structure (SMILES) | outcome |
| --- | --- |
| CC(C)=CC1CC(C)CCO1 (stereo not given) | inactive |
| CC(C)c1ccc(C#N)cc1 | inactive |
| CC(C)(C)C(=O)CCc1ccc(Cl)cc1 | inactive |
| COC(=O)c1sccc1S(N)(=O)=O | inactive |
| CCN(CC#N)c1cccc(C)c1 | inactive |
| CCCCNc1ccc(NCCCC)c2c1C(=O)c1ccccc1C2=O | inactive |
| CCC(CO)CO | inactive |
| CCOCC(=O)O | inactive |
| C=CCOc1c(Br)cc(Br)cc1Br | inactive |
| CC(=O)Oc1ccc(C(C)=O)cc1 | inactive |
| c1ccc(CNCc2ccccc2)cc1 | inactive |
| OC1CCCC1 | inactive |
| O=S(=O)(O)c1cc(S(=O)(=O)O)c2ccc3c(S(=O)(=O)O)cc(S(=O)(=O)O)c4ccc1c2c43 | inactive |
| CC=CC(=O)N(CC)c1ccccc1C | inactive |
| Cc1ccc(N/N=c2\c(=O)cc/c(=N/Nc3ccc(S(=O)(=O)O)cc3)c2=O)c(C)c1 | inactive |
| Clc1nc2ccccc2s1 | inactive |
| COCC(C)N (stereo not given) | inactive |
| CC(=O)Oc1ccc(C)cc1 | inactive |
| COC(=O)c1ccccc1OC | inactive |
| CC(=O)Nc1nnc(S(N)(=O)=O)s1 | inactive |

| Structure (SMILES) | outcome |
| --- | --- |
| Cc1cc(C)c(C)c(C)c1 | inactive |
| CC[C@H]1OC(=O)[C@H](C)[C@@H](O[C@H]2C[C@@](C)(OC)[C@@H](O)[C@H](C)O2)[C@H](C)[C@@H](O[C@@H]2O[C@H](C)C[C@H](N(C)C)[C@H]2O)[C@](C)(O)C[C@@H](C)C(=NOCOCCOC)[C@H](C)[C@@H](O)[C@]1(C)O | inactive |
| Cc1ccc(C2OC[C@@H]3OC(c4ccc(C)cc4)O[C@H]([C@H](O)CO)[C@@H]3O2)cc1 (stereo not given in full) | inactive |
| COc1ccc([C@@H]2CC(=O)c3c(O)cc(O[C@@H]4O[C@H](CO[C@@H]5O[C@@H](C)[C@H](O)[C@@H](O)[C@H]5O)[C@@H](O)[C@H](O)[C@H]4O)cc3O2)cc1OC | inactive |
| CC(C)CCCC(C)CC=O (stereo not given) | inactive |
| Cc1ccc(N)c([N+](=O)[O-])c1 | inactive |
| O=CC1CC1 | inactive |
| COc1ccc2nc(N)sc2c1 | inactive |
| CCCCCCCCO[C@@H]1O[C@H](CO)[C@@H](O)[C@H](O)[C@H]1O | inactive |
| CCCCCCC1(C)CCC(=O)O1 (stereo not given) | inactive |
| CCC(Cc1ccccc1)(C(=O)c1ccc(N2CCOCC2)cc1)N(C)C (stereo not given) | inactive |
| CCCCC(CC)COC(=O)c1ccccc1O (stereo not given) | inactive |
| NC(=O)C1CO1 (stereo not given) | inactive |
| C1=Cc2ccccc2C1 | inactive |
| [Cl][Nd]([Cl])[Cl] | inactive |
| CCCCCCC(O)CO (stereo not given) | inactive |
| O=Cc1ccc(CO)o1 | inactive |
| CC(C)c1ccc(C=O)cc1 | inactive |
| C=C(C)[C@H]1CC=C(C)CC1 | inactive |
| Nc1ccc2cc3ccccc3cc2c1 | inactive |
